# The supplement of paper PMC8728848
# Many of the other results were omitted from the sample, so the strongest signals are more common in it than they were.
# B1: MCL (Mus musculus), Q9Z2H6 (protein)
# chain: MWLEESQMKSKGTRHPQLIPCVFAVVSISFLSACFISTCLVTHHYFLRWTRGSVVKLSDYHTRVTCIREEPQPGATGGTWTCCPVSWRAFQSNCYFPLNDNQTWHESERNCSGMSSHLVTINTEAEQNFVTQLLDKRFSYFLGLADENVEGQWQWVDKTPFNPHTVFWEKGESNDFMEEDCVVLVHVHEKWVWNDFPCHFEVRRICKLPGITFNWKPSK
# Assays:
# Experiment in all cases: glycan array binding signal (z-score within array); higher = stronger binding
# Conditions in all cases: glycan notation: IUPAC condensed, linker removed
# [1] = target: Fuc(a1-2)[Gal(a1-3)]Gal(b1-4)Glc
# Outline: (§1)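 Negative Z-scores can be read as non-binding. The Z-score is calculated within each array and then averaged across arrays of one protein sequence at different concentrations or buffers and across linkers. Arrays, 3228 in all, were curated from the Consortium for Functional Glycomics database and kept only where the protein sequence was available.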
# [2] = target: Fuc(a1-2)[Gal(a1-3)]Gal(b1-4)[Fuc(a1-3)]GlcNAc
# Outline: as §1
# [3] = target: Fuc(a1-2)[GalNAc(a1-3)]Gal
# Outline: as §1
# [4] = target: Fuc(a1-2)[GalNAc(a1-3)]Gal(b1-3)GlcNAc
# Outline: as §1
# [5] = target: Fuc(a1-3)[Gal(b1-4)]GlcNAc(b1-2)Man(a1-6)[Gal(b1-4)GlcNAc(b1-2)Man(a1-3)]Man(b1-4)GlcNAc(b1-4)GlcNAc
# Outline: as §1
# [6] = target: Fuc(a1-3)[Gal(b1-4)]GlcNAc(b1-3)Gal(b1-3)[Fuc(a1-4)]GlcNAc
# Outline: as §1
# [7] = target: Fuc(a1-3)[Gal(b1-4)]GlcNAc6S
# Outline: as §1
# [8] = target: Fuc(b1-3)GlcNAc
# Outline: as §1
# [9] = target: Gal(a1-3)Gal(b1-3)GlcNAc
# Outline: as §1
# [10] = target: Gal(a1-3)Gal(b1-4)GlcNAc
# Outline: as §1
# [11] = target: Gal(b1-2)Gal
# Outline: as §1
# [12] = target: Gal(b1-3)Gal
# Outline: as §1
# [13] = target: Gal(b1-3)GlcNAc
# Outline: as §1
# [14] = target: Gal(b1-3)GlcNAc(b1-2)Man(a1-3)[Gal(b1-3)GlcNAc(b1-2)Man(a1-6)]Man(b1-4)GlcNAc(b1-4)GlcNAc
# Outline: as §1
# [15] = target: Gal(b1-4)GlcNAc(b1-3)Gal(b1-4)Glc
# Outline: as §1
# [16] = target: Gal3S(b1-3)[Fuc(a1-4)]GlcNAc
# Outline: as §1
# [17] = target: Gal6S(b1-4)Glc
# Outline: as §1
# [18] = target: GalNAc(a1-3)GalNAc
# Outline: as §1
# [19] = target: GlcNAc(b1-3)GalNAc
# Outline: as §1
# [20] = target: GlcNAc(b1-3)[GlcNAc(b1-6)]Gal(b1-4)GlcNAc
# Outline: as §1
# [21] = target: GlcNAc(b1-6)Gal(b1-4)GlcNAc
# Outline: as §1
# [22] = target: Neu5Ac(a2-3)Gal(b1-3)GalNAc(b1-3)Gal(b1-4)GlcNAc
# Outline: as §1
# [23] = target: Neu5Ac(a2-3)Gal(b1-3)GlcNAc
# Outline: as §1
# [24] = target: Neu5Ac(a2-3)Gal(b1-3)GlcNAc(b1-3)Gal(b1-3)GlcNAc
# Outline: as §1
# [25] = target: Neu5Ac(a2-3)Gal(b1-3)[Fuc(a1-4)]GlcNAc(b1-3)Gal(b1-4)[Fuc(a1-3)]GlcNAc
# Outline: as §1
# [26] = target: Neu5Ac(a2-3)Gal(b1-3)[Neu5Ac(a2-3)Gal(b1-4)]GlcNAc
# Outline: as §1
# [27] = target: Neu5Ac(a2-3)Gal(b1-3)[Neu5Ac(a2-6)]GalNAc
# Outline: as §1
# [28] = target: Neu5Ac(a2-3)Gal(b1-4)GlcNAc6S
# Outline: as §1
# [29] = target: Neu5Ac(a2-3)Gal(b1-4)[Fuc(a1-3)]GlcNAc(b1-3)Gal
# Outline: as §1
# [30] = target: Neu5Ac(a2-3)Gal(b1-4)[Fuc(a1-3)]GlcNAc6S
# Outline: as §1
# [31] = target: Neu5Ac(a2-3)GalNAc(b1-4)GlcNAc
# Outline: as §1
# [32] = target: Neu5Ac(a2-6)Gal(b1-4)GlcNAc(b1-2)Man(a1-3)[GlcNAc(b1-2)Man(b1-4)GlcNAc(b1-2)Man(a1-6)]Man(b1-4)GlcNAc(b1-4)GlcNAc
# Outline: as §1
# [33] = target: Neu5Ac(a2-6)GalNAc(b1-4)GlcNAc
# Outline: as §1
# [34] = target: Neu5Gc(a2-3)Gal(b1-3)[Fuc(a1-4)]GlcNAc
# Outline: as §1
# [35] = target: Neu5Gc(b2-6)Gal(b1-4)GlcNAc
# Outline: as §1
binder,measurement,setting,value
B1,glycan array binding signal (z-score),[1],-0.321
same,glycan array binding signal (z-score),[2],0.241
same,glycan array binding signal (z-score),[3],-0.254
same,glycan array binding signal (z-score),[4],0.999
same,glycan array binding signal (z-score),[5],5.26
same,glycan array binding signal (z-score),[6],0.601
same,glycan array binding signal (z-score),[7],-0.78
same,glycan array binding signal (z-score),[8],-0.475
same,glycan array binding signal (z-score),[9],2.63
same,glycan array binding signal (z-score),[10],3.06
same,glycan array binding signal (z-score),[11],-0.362
same,glycan array binding signal (z-score),[12],-0.472
same,glycan array binding signal (z-score),[13],0.168
same,glycan array binding signal (z-score),[14],-0.92
same,glycan array binding signal (z-score),[15],0.482
same,glycan array binding signal (z-score),[16],0.263
same,glycan array binding signal (z-score),[17],0.143
same,glycan array binding signal (z-score),[18],-0.708
same,glycan array binding signal (z-score),[19],0.005
same,glycan array binding signal (z-score),[20],-0.357
same,glycan array binding signal (z-score),[21],-0.735
same,glycan array binding signal (z-score),[22],-0.471
same,glycan array binding signal (z-score),[23],0.527
same,glycan array binding signal (z-score),[24],0.595
same,glycan array binding signal (z-score),[25],-0.245
same,glycan array binding signal (z-score),[26],2.08
same,glycan array binding signal (z-score),[27],0.696
same,glycan array binding signal (z-score),[28],-0.011
same,glycan array binding signal (z-score),[29],-0.251
same,glycan array binding signal (z-score),[30],0.138
same,glycan array binding signal (z-score),[31],-1.14
same,glycan array binding signal (z-score),[32],2.17
same,glycan array binding signal (z-score),[33],-0.814
same,glycan array binding signal (z-score),[34],-0.827
same,glycan array binding signal (z-score),[35],0.767
